Source: PubChem BioAssay (Tox21)
Values joined by “and” are separate entries in the source; they are usually repeats but may differ in a detail not shown here. Identical values can stand only once. Inconclusive results are not listed. The source holds several records for some structures; these can differ, active in one and inactive in another. Active and inactive are the calls of the source. Unless noted, the call rests on the fitted dose curve; in most records, active means well fitted curve in the direction sought with a large enough effect in the repeat runs; inconclusive means weak or mixed curves; inactive means no such curve, though single readings can be large; an effect the other way counts as inactive or inconclusive.

Experiments:
[1] = qHTS assay for small molecule agonists of the p53 signaling pathway (AID 651631; calls by dose curve; further: nearly all actives have a fitted effect of over 15% in size; further: potency means the concentration at half of the fitted maximal effect)
Method in brief: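 Beta-lactamase reporter activity under p53 response elements was quantified in HCT-116 cells by FRET fluorescence, following 16 h incubation with test compounds at 37 °C and 2 h substrate development at room temperature.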

[2] = qHTS assay for small molecules that induce genotoxicity in human embryonic kidney cells expressing luciferase-tagged ATAD5 (AID 651632); further: nearly all actives have a fitted effect of over 15% in size
Method in brief: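 ATAD5-luc HEK293T, 2,000 cells/well; cpd or DMSO pin-transferred; 16 hr, 37C/5% CO2; Amplite 30 min RT; luminescence.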

[3] = qHTS assay for small molecule agonists of the p53 signaling pathway - cell viability (AID 651633; calls by dose curve; further: nearly all actives have a fitted effect of over 30% in size; further: potency means the concentration at half of the fitted maximal effect)
Method in brief: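 Viability counter-read: CellTiter-Glo luminescence (30 min, room temperature) in the same p53RE-bla plates. These plates had been exposed to compounds for 16 h at 37 C.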

[4] = qHTS assay for small molecules that induce genotoxicity in human embryonic kidney cells expressing luciferase-tagged ATAD5 - cell viability (AID 651634; calls by dose curve; further: nearly all actives have a fitted effect of over 25% in size)
Method in brief: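 Fluorescence from CellTiter-Fluor, reporting protease activity within live cells, served as the viability read-out. HEK293T cells carrying luciferase-tagged ATAD5 had been treated with compound for 15.5 hr at 37C.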

[5] = qHTS assay for small molecule disruptors of the mitochondrial membrane potential - cell viability (AID 720634; calls by dose curve;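 further: human HepG2 liver cancer cells; series mostly up to about 83 µM; nearly all actives have a fitted effect of over 20% in size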)
Method in brief: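 Cells: HepG2, 2,000/well, attached overnight. Compound 1 hr, 37 C/5% CO2. +m-MPI dye, +CellTiter-Glo 30 min RT. Readout: luminescence (ATP).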

[6] = qHTS assay for small molecule disruptors of the mitochondrial membrane potential (AID 720635); further: potency means the concentration at half of the fitted maximal effect
Method in brief: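 Mitochondrial membrane potential tracked with Mito-MPS dye, red aggregates (ex 540/em 590 nm) against green monomers (ex 490/em 535 nm). Compound treatment 1 hr at 37C, dye 30 min in HepG2.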

[7] = qHTS assay to test for compound auto fluorescence at 590 nm (red) in HepG2 cells (AID 720674)
Method in brief: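 1 hr compound incubation on HepG2 cells, 37 C, 5% CO2; plate read ex 540 nm / em 590 nm; intensities reported as Rose Bengal sodium equivalents.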

[8] = qHTS assay to test for compound auto fluorescence at 535 nm (green) in HepG2 cells (AID 720675)
[9] = qHTS assay to test for compound auto fluorescence at 460 nm (blue) in HEK293 cells (AID 720678)
Method in brief: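 Measured: blue fluorescence (Ex 405/Em 460 nm) of compound-treated HEK293 cells, incubated overnight at 37C with 5% CO2 and scaled to triamterene equivalents.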

[10] = qHTS assay to test for compound auto fluorescence at 590 nm (red) in HEK293 cells (AID 720679)
Method in brief: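 Using HEK293 cells at 2,000 per well, the screen added 23 nL of each compound after cell attachment and incubated overnight (37C, 5% CO2). The plate reader then captured red-label fluorescence, Ex/Em 540/590nm.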

[11] = qHTS assay to test for compound auto fluorescence at 535 nm (green) in HEK293 cells (AID 720680)
[12] = qHTS assay to test for compound auto fluorescence at 460 nm (blue) in HEK293 cell free culture (AID 720681)
Method in brief: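 Blue fluorescence (Ex 405/Em 460 nm, triamterene-equivalent) was read immediately after pin transfer of compound or DMSO into medium (DMEM, 10% FBS) without cells.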

[13] = qHTS assay to test for compound auto fluorescence at 535 nm (green) in HEK293 cell free culture (AID 720682)
Method in brief: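 Each library compound, or DMSO control, is added by pintool to medium alone, comprising DMEM and 10% FBS. Emission at 535 nm following 485 nm excitation is quantified against fluorescein.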

[14] = qHTS assay to test for compound auto fluorescence at 590 nm (red) in HEK293 cell free culture (AID 720683)
Method in brief: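 Red-channel autofluorescence of compounds in culture medium (DMEM, 10% FBS), no cells, measured at 540/590 nm. Rose Bengal sodium is the reference fluorophore for equivalence.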

[15] = qHTS assay to test for compound auto fluorescence at 590 nm (red) in HepG2 cell free culture (AID 720684)
Method in brief: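 Plate contents were MEM with 10% FBS plus test compound or DMSO, no cells. Fluorescence was recorded with 540 nm excitation and 590 nm emission.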

[16] = qHTS assay to test for compound auto fluorescence at 460 nm (blue) in HepG2 cell free culture (AID 720685)
Method in brief: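 Compound (23 nL) or DMSO pinned into cell-free MEM with 10% FBS; blue fluorescence read at 405/460 nm excitation/emission, expressed as auto-fluorescence equivalency to triamterene.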

[17] = qHTS assay to test for compound auto fluorescence at 535 nm (green) in HepG2 cell free culture (AID 720686)
[18] = qHTS assay to test for compound auto fluorescence at 460 nm (blue) in HepG2 cells (AID 720687)
Method in brief: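 Blue-channel autofluorescence (Ex/Em 405/460 nm, triamterene-equivalent) was measured after 1 hr compound exposure at 37 C, 5% CO2. Cells were HepG2, plated overnight at 37 C in MEM plus 10% FBS.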

[19] = molecular target: Glucocorticoid receptor (Homo sapiens) (UniProt P04150); assay: qHTS assay to identify small molecule agonists of the glucocorticoid receptor (GR) signaling pathway (AID 720691; active means well fitted activation curve with a large enough effect in the signal ratio in the repeat runs, not every such curve was filed as active; the % refers to the signal ratio)
Method in brief: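 Fluorescence intensity from LiveBLAzer B/G FRET substrate (2 h, room temperature) reports beta-lactamase expression driven by the glucocorticoid response element in GR-bla HeLa cells after 18 h compound exposure at 37 C.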

[20] = molecular target: Glucocorticoid receptor (Homo sapiens) (UniProt P04150); assay: qHTS assay to identify small molecule antagonists of the glucocorticoid receptor (GR) signaling pathway (AID 720692; active means well fitted inhibition curve with a large enough effect in the signal ratio in the repeat runs, not every such curve was filed as active; the % refers to the signal ratio)
Method in brief: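 HeLa GR-bla cells; cmpd + dex 5 nM final, 18 h 37 C; LiveBLAzer B/G FRET substrate 2 h RT; fluorescence intensity read. Antagonist mode, qHTS.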

Measured: Potency

Glucocorticoid receptor (Homo sapiens), sequence (P04150 whole entry, looked up): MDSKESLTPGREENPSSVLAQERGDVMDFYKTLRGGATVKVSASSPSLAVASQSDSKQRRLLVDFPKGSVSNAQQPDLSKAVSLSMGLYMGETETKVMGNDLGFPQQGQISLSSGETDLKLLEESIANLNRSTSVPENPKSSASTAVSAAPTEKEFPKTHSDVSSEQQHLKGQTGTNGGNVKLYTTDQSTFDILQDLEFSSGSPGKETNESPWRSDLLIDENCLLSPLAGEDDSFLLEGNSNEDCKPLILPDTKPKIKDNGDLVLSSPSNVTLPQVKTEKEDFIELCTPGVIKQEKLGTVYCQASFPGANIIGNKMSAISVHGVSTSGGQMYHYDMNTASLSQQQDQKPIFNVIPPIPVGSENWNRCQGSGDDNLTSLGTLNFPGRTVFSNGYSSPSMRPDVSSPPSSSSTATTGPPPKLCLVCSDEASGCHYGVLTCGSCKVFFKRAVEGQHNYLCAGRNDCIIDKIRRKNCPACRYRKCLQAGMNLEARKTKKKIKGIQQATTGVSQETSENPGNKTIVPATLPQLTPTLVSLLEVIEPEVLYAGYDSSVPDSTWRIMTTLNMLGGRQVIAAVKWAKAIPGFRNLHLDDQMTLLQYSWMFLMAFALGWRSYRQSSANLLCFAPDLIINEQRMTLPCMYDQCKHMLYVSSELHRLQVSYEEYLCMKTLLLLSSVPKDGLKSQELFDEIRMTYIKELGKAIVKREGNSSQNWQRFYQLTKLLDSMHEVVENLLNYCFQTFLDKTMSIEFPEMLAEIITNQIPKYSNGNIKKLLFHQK

Cc1ccc(C(C)C)cc1
inactive: all assays above

CC(=O)OCc1ccc2c(c1)OCO2
inactive: all assays above

CC(C)(C)NC[C@H](O)COc1nsnc1N1CCOCC1
inactive: all assays above

CC(=O)Nc1ccc(CC(=O)O)cc1
inactive: all assays above

CC(=O)C(C)C
inactive: all assays above

CCOC(=O)c1ccc(O)cc1
inactive and 21.7 µM (active): [6]
inactive: all other assays above

Cc1cc(CC(=O)O)n(C)c1C(=O)c1ccc(Cl)cc1
inactive: all assays above

C=C(C)CC(C)(C)C
not listed: [6]
inactive: all other assays above

OC1CCCCC1
not listed: [5] | [6]
inactive: all other assays above

O=C(NCC1CCCCN1)c1cc(OCC(F)(F)F)ccc1OCC(F)(F)F (stereo unspecified)
not listed: [2] | [4] | [19] | [20]
inactive: all other assays above

CCCOCC(C)O (stereo unspecified)
54.5 µM (active) and inactive: [6]
not listed: [1] | [19] | [20]
inactive: all other assays above

COc1ccc2cc3[n+](cc2c1OC)CCc1cc2c(cc1-3)OCO2
inactive and 30.9 µM (active): [3]
active: [1] 61.6 µM | [6] 1.68 µM and 870 nM
not listed: [4] | [20]
inactive: all other assays above

C1CCCNCC1
not listed: [1]
inactive: all other assays above

C=C1C[C@]23C[C@@]1(O)CC[C@H]2[C@@]12C=C[C@H](O)[C@@](C)(C(=O)O1)[C@H]2[C@@H]3C(=O)O
not listed: [1]
inactive: all other assays above
